Measured potencies and affinities stand elsewhere. Activity calls are given as the source filed them.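 Rule for the calls: active = fitted half-maximal dose no more than twice the top valid tested dose, for compounds that lower signal; inconclusive = fit invalid, or curve flat with activity between -70 and -30; inactive = potency past limit, curve flat within ±30, or signal increasing.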
Target: NAD-dependent protein deacylase sirtuin-5, mitochondrial (Homo sapiens) (UniProt Q9NXA8)
Assay: SIRT5 deacylase inhibitors, dose response, biochemical, fluorescence imaging, cherry-pick, set 6 (AID 720597);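 note: lower AMC signal can also come from blocking the trypsin step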
Conditions: Purified SirT5, succinyl-peptide-AMC/trypsin fluorescence; series mostly up to 15 µM

Sequence of NAD-dependent protein deacylase sirtuin-5, mitochondrial (Homo sapiens) (Q9NXA8 whole entry, looked up): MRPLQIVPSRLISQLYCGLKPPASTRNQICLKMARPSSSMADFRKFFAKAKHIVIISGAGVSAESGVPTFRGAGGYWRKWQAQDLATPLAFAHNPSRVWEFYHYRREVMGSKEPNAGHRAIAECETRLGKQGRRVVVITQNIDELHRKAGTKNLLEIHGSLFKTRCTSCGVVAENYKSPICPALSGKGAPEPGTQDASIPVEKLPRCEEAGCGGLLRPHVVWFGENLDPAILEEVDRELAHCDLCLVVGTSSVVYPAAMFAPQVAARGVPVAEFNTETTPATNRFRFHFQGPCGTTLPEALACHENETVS

outcome, inactive:
C[C@@H]1CN([C@H](C)CO)C(=O)c2cccc(NC(=O)c3nc4ccccc4s3)c2O[C@@H]1CN(C)C(=O)NC1CCCCC1
C[C@H]1CN([C@@H](C)CO)C(=O)c2cc(NC(=O)C3CCCCC3)ccc2O[C@@H]1CN(C)CC1CC1
O=C(N[C@@H]1CC[C@H](CCNS(=O)(=O)c2ccccc2)O[C@H]1CO)c1cnccn1
COc1ccc(S(=O)(=O)N[C@H]2C=C[C@@H](CC(=O)NCCc3ccncc3)O[C@H]2CO)cc1
C[C@H](CO)N1C[C@H](C)[C@H](CN(C)S(=O)(=O)c2ccc(Cl)cc2)OCc2ccccc2-c2c(n(C)c3ccccc23)C1=O
O=C(NCC[C@H]1CC[C@@H](NC(=O)C2CC2)[C@H](CO)O1)c1cc(Cl)cc(Cl)c1
C[C@@H]1CN([C@H](C)CO)C(=O)c2cc(Br)cnc2O[C@@H]1CN(C)Cc1cncnc1
Cc1noc(C)c1NC(=O)Nc1cccc2c1O[C@H](CN(C)Cc1ccc(Oc3ccccc3)cc1)[C@@H](C)CN([C@@H](C)CO)C2=O
O=S(=O)(c1ccccc1)N1CCCCN2[C@H](C1)[C@H](c1ccc(C#CC3CCCC3)cc1)[C@@H]2CO
CO[C@@H](C(=O)N(C)C[C@H]1OCc2ccccc2-c2ccccc2C(=O)N([C@@H](C)CO)C[C@@H]1C)c1ccccc1
Cc1ccc(S(=O)(=O)N(C)C[C@@H]2OCc3ccccc3-c3c(n(C)c4ccccc34)C(=O)N([C@H](C)CO)C[C@@H]2C)cc1

From PubChem BioAssay AID720597 (Broad Institute, 2013)
